105 compounds from PubChem BioAssay AID2501 (Southern Research Specialized Biocontainment Screening …, 2010) can be followed below.

Several values for one entry are separate records, joined by “and”; a condition that tells them apart may be missing. Equal values may be shown once. In all, about 2,200 compounds went through this assay and about 1,200 (55%) were called active. No cut-off is given here; in the data, nearly all actives have IC50 up to about 92 µM. So high a share suggests a set chosen from earlier hits. The list shows a part of the results.

The assay in a line: counter assay for TAg ATPase ADP read-out – biochemical, ADP-Hunter, fluorescence, counter-screen (AID 2501).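 Note: purified T antigen ATPase.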 Conditions: series mostly up to 100 µM. On the technique in general: The purpose of a counterscreen is to sort out artefacts and off-target activity.
A word on the IC50: it is the midpoint of a concentration-inhibition curve. As to `COc1ccc(-c2cc(=Nc3c(C)n(C)n(-c4ccccc4)c3=O)c3ccccc3o2)cc1`, the IC50 result was “inactive”.

As to `C/C(=N/NC(=O)c1cc(O)c(O)c(O)c1)c1ccc([N+](=O)[O-])cc1`, the IC50 result is “inactive”.

`O=C(COc1ccc2c(-c3ccccc3)cc(=O)oc2c1)N[C@@H](Cc1c[nH]c2ccc(O)cc12)C(=O)O`: the IC50 was 31.3 µM (active).

As to `CCOc1cc(/C=N/NC(=O)CSc2cccc3cccnc23)ccc1O`, the IC50 is 3.48 µM (active).

As to `COc1ccc(Nc2ccc(Cl)cc2)c(C(=O)O)c1`, the IC50 is 9.23 µM (active). Under `Cc1ccc(NC(=O)CN2C(=O)N/C(=C\c3cccn3-c3cccc(C(=O)O)c3)C2=O)cc1` stands “inactive”; under `CC(C)N1CN(c2ccccc2)C(=S)N(c2ccccc2)C1`, “inactive”; under `COc1cc(/C=N/NC(=O)c2cc(C3CC3)[nH]n2)ccc1O`, 3.26 µM (active). Under `CN1CCc2cccc3c2[C@@H]1Cc1ccc(O)c(O)c1-3` stands “inactive”; under `NNC(=O)c1sc2cc(C(F)(F)F)cnc2c1-c1ccccn1`, “inactive”. Take `Cc1ccc(NC(=O)CN2C(=O)N/C(=C/c3cc(C)n(-c4ccc(C(=O)O)cc4)c3C)C2=O)cc1`: the IC50 result was “inactive”.

Take `CC(C)(C)c1cc(C(=O)N/N=C/c2ccc(O)cc2)n(-c2ccccc2)n1`: the IC50 is 61.4 µM (active). Under `CCn1c(=O)n(CC)c2cc(N)ccc21` stands 4.09 µM (active). Regarding `Nc1ccc(-c2sc(N)nc2-c2ccccc2)cc1`, the IC50 is 8.36 µM (active).

For `C=CS(=O)c1sc(Cl)c(N2CCOCC2)c1[N+](=O)[O-]` (stereo not given), the IC50 result is “inactive”. To `COc1cc(CNc2ccc3c(c2)OCCO3)ccc1OCC(N)=O` belongs 3.27 µM (active); to `OC1CCN(C(=S)Nc2ccc(Nc3ccccc3)cc2)CC1`, 2.9 µM (active); to `Cc1ccc(S(=O)(=O)Nc2nc(C)cc(N/N=C/c3ccc(O)cc3)n2)cc1`, 8.77 µM (active). Turning to `CCOc1cc(/C=C/c2cc(C(F)(F)F)[nH]c(=O)n2)ccc1O`, the IC50 is 6.98 µM (active). For the compound `CCC[C@@H]1CCCO[C@@](C(=O)NCc2ccc(S(C)(=O)=O)cc2)(C(F)(F)F)C1`, the IC50 entry is “inactive”. Under `O=C(Nc1ccc(O)cc1)c1ccc(NC(=O)C2CCCO2)cc1` (stereo not given) stands 7.4 µM (active); under `Cc1ccc(N2CSC3=C(C#N)C(c4cccs4)CC(=O)N3C2)cc1` (stereo not given), 23.6 µM (active); under `COc1ccc(C(=O)N/N=C/c2ccc(OC)c(CN3CCc4cc(OC)c(OC)cc4C3C)c2)cc1` (stereo not given), “inactive”.

In the case of `CCc1cc(C(=O)N/N=C/c2ccc(O)cc2)c2ccccc2n1`, the IC50 is 2.69 µM (active). Under `CC(=O)N1N=C(c2ccc(C)cc2)CC1c1ccco1` (stereo not given) stands “inactive”. To `COc1ccc(NC2CCCN(C(=O)CSc3ccccc3)C2)cc1` (stereo not given) belongs 4.76 µM (active); to `O=[N+]([O-])c1ccc(-[n+]2ccc3ccccc3c2)c([N+](=O)[O-])c1`, “inactive”.

Take `COc1ccccc1-n1c(-c2cc(-c3ccco3)[nH]n2)n[nH]c1=S`: the IC50 result was “inactive”.

Regarding `CCOC(=O)c1cnc(Nc2nc3ccccc3o2)nc1CSC(=S)N1CCCCC1`, the IC50 entry is “inactive”. To `NS(=O)(=O)c1cc(C(=O)NC2CCSc3ccccc32)ccc1Cl` (stereo not given) belongs “inactive”; to `CC(=O)Nc1nnc(SCc2cccc(F)c2)s1`, “inactive”. Under `Cc1cccc(N2CCN(C(=O)Cn3sc4nc(C)cc(C)c4c3=O)CC2C)c1` (stereo not given) stands “inactive”; under `COc1cc(/C=N/Nc2ccnc(=O)[nH]2)ccc1O`, 5.01 µM (active). Under `COc1cc(/C=N/N(C)C)cc(Br)c1O` stands 3.75 µM (active); under `O=C(CCc1ccc(O)c(O)c1)N/N=C/c1cc2c(cc1[N+](=O)[O-])OCO2`, “inactive”; under `CN1C(=O)NC(c2ccc(O)cc2)C2=C1CN(c1ccc(O)cc1)C2=O` (stereo not given), 4.84 µM (active). `CC(C)NC(=O)C1CCN(C2CCN(Cc3ccc4cccc(F)c4n3)CC2)CC1`: the IC50 entry was “inactive”.

On to `CCCC1=NN2C(=N)/C(=C\c3ccc(SCc4ccco4)o3)C(=O)N=C2S1`, for which the IC50 entry is “inactive”. Under `COc1cc(O)ccc1C(=O)CCc1ccc(O)cc1` stands 6.75 µM (active); under `C=CCn1c(SCC(C)=O)nc2scc(-c3ccco3)c2c1=O`, “inactive”. To `Cc1cc2c(Nc3ccc(O)cc3)ncnc2s1` belongs 3.61 µM (active); to `CCOC(=O)c1ccc(NC(=O)CC2NCCNC2=O)cc1` (stereo not given), “inactive”; to `Oc1ccc(/C=N/N=C/c2ccc(O)c(O)c2)cc1O`, 2.99 µM (active).

Regarding `S=c1[nH]nc(COc2ccccc2)n1/N=C/C=C/c1ccco1`, the IC50 result was “inactive”. To `CC(=O)CSc1nc(C(F)(F)F)cc(=O)n1-c1ccccc1` belongs “inactive”; to `Cc1cccc(C)c1NC(=O)CSCC(=O)c1ccc(O)c(O)c1`, 10.3 µM (active); to `CC(=O)N1CCN(c2ccc(NCc3ccc(C)s3)cc2)CC1`, 3.62 µM (active). Under `CC(C)CN(Cc1c(O)ccc2c3c(c(=O)oc12)CCC3)CC(C)C` stands 5.92 µM (active); under `CCOc1ccc(NCc2nnc(SCC(=O)Nc3cc(C)on3)n2-c2ccc(OC)cc2)cc1`, 13.5 µM (active). Under `CCN(CC(=O)NC(C)C)C(=O)Cc1ccc(C)c(C)c1` stands “inactive”; under `O=C(N/N=C(\c1ccccc1)c1cccnc1)c1cc(O)ccc1O`, 3.71 µM (active). Consider `COc1ccc([C@@H]2[C@@H]3C(=O)N(C(C)(C)C)C(=O)[C@@H]3[C@]3(C)C(=O)N(c4ccc(C)cc4)C(=O)N23)cc1`, for which the IC50 result was “inactive”. For `Nn1c(SCC(=O)NC(=O)Nc2ccc3c(c2)OCCO3)nnc1C1CC1`, the IC50 entry was “inactive”. Under `COc1ccc(NS(=O)(=O)c2ccc3c(c2)[C@H]2C=CC[C@H]2[C@@H](c2ccc(C(=O)O)cc2)N3)cc1` stands “inactive”. To `O=C(/C=C/c1ccc(O)c(O)c1)O[C@@H]1C[C@](O)(C(=O)O)C[C@@H](O)[C@H]1O` belongs 4.26 µM (active) and 8.41 µM (active).

Consider `O=c1cc2oc3cc(O)c(O)cc3c(-c3ccccc3[N+](=O)[O-])c-2cc1O`, for which the IC50 was 7.23 µM (active). As for `O=C(c1ccc([N+](=O)[O-])cc1)N1CCN(c2cccc3[nH]ccc23)CC1`, the 50% inhibitory concentration (IC50) was 8.91 µM (active).

Turning to `c1coc(-c2nnc3sc(Cc4cccs4)nn23)c1`, the IC50 result was “inactive”. Under `CCOc1ccccc1NC(=S)N1CCN(c2ccc(O)cc2)CC1` stands 6.75 µM (active); under `CCN(CC)c1ccc(NC(=O)c2cnn(CC)c2)cc1`, 4.27 µM (active). In the case of `On1ccccc1=S`, the IC50 entry is “inactive”. For the compound `C=CCn1c(SCC(=O)c2ccc(O)c(O)c2)nnc1-c1cccnc1`, the IC50 is 8.61 µM (active).

Consider `CN(C)c1ccc(/C=C/c2cc[n+]([O-])cc2)cc1`, for which the IC50 is 5.15 µM (active). `C(=Nc1ccc(N2CCOCC2)cc1)c1c[nH]c2ccccc12`: the IC50 was 7.55 µM (active). Under `COc1cccc(-n2cnnn2)c1` stands “inactive”; under `Cc1ccc(-n2c(=O)c3c4c(sc3n3c(=S)[nH]nc23)CCC4)cc1`, 14.2 µM (active); under `O=C1Nc2ccccc2/C1=N\N=C\c1ccc(O)c(O)c1`, 8.1 µM (active).

Take `CC(C)(C)c1nnc(NC(=O)CN2C(=O)C3C4C=CC(C4)C3C2=O)s1` (stereo not given): the IC50 result is “inactive”. To `COC(=O)CSc1nnc(CNc2ccc(OC)cc2)n1C` belongs 19.3 µM (active); to `O=C(COC(=O)C1CC1)c1c[nH]c2ccccc12`, “inactive”; to `COc1ccc2c(c1)C(=O)Cc1ccccc1O2`, “inactive”. Under `Cc1ccc(C(=O)N(Cc2ccc3c(c2)OCO3)Cc2nc3ccccc3c(=O)[nH]2)cc1` stands “inactive”; under `COc1cc(/C=C/C(=O)OCC(=O)N2CC(=O)Nc3ccccc32)ccc1O`, 6.1 µM (active); under `O=Cc1sc(=O)n(Cc2cccc(C(=O)O)c2)c1Cl`, “inactive”.

On to `COC(=O)CC1SC(=O)NC1=Nc1ccc(O)cc1` (stereo not given), for which the IC50 is 4.34 µM (active). To `O=C(CN1CCN(c2ccc(O)cc2)CC1)Nc1ccc2c(c1)OCCO2` belongs 6.55 µM (active); to `COc1ccc(N(CC(=O)NCCc2cccc(C)c2)S(=O)(=O)c2c(C)noc2C)cc1`, “inactive”; to `COC(=O)c1sc2nc(-c3ccco3)ccc2c1N`, “inactive”. For the compound `Cc1cc(O)c(C=O)c2c1C(=O)Oc1c(CO)c(O)c3c(c1O2)C(O)OC3=O` (stereo not given), the IC50 result is “inactive”. Under `CCN1CCC[C@H]1CNC(=O)c1c(O)c(Cl)cc(Cl)c1OC` stands “inactive”. `CN(C)c1ccc(NC(=O)Cn2ncn3c(cc4ccccc43)c2=O)cc1`: the half-maximal inhibitory concentration (IC50) was 10.4 µM (active). Under `COc1cc(-c2cc(=O)c3c(O)c(OC)c(OC)c(O)c3o2)ccc1O` stands “inactive”; under `Cc1cc(C(=O)NNC(=O)CN2C(=O)NC(C)(c3ccccc3)C2=O)c(C)o1` (stereo not given), “inactive”; under `CCN=c1scc(C)n1/N=C/c1cc(Br)c(O)c(OC)c1`, 14.6 µM (active). Under `CS(=O)(=O)c1ccc2c(c1)SC1=NC(=O)/C(=C/c3ccco3)C(=N)N12` stands “inactive”. With `COc1cc2c(cc1NC(=S)Nc1ccccc1C)oc1ccccc12`, the IC50 is 23.6 µM (active). Under `COc1ccc(NCN2C(=O)C3C4C=CC(C4)C3C2=O)cc1` (stereo not given) stands 11.4 µM (active). Consider `O=c1[nH]c2ccccc2n2c(-c3ccccc3)nnc12`, for which the IC50 result is “inactive”. To `O=S(=O)(Nc1c(O)ccc2ccccc12)c1ccc(F)cc1` belongs “inactive”.

Take `COCCNC(=S)N/N=C(\C)c1ccc(O)cc1`: the IC50 was 3.77 µM (active). Under `COc1ccc(-n2c(=O)c3c4c(sc3n3c(=S)[nH]nc23)CCC4)cc1` stands 12 µM (active). Under `CC1(C)Cc2c(C#N)c(N3CCCC3)nc(-c3ccco3)c2CO1` stands “inactive”; under `CC(O)CCc1ccc(O)cc1` (stereo not given), 8.46 µM (active); under `CC(C)C1N=C2c3ccccc3N=C(SCC(=O)c3ccc(O)c(O)c3)N2C1=O` (stereo not given), 4.05 µM (active).

As to `CC(=O)Oc1c(/C=C(\C#N)C(N)=O)[nH]c2ccccc12`, the half-maximal inhibitory concentration (IC50) was 27.2 µM (active).

As to `O=C(OCC1O[C@@H](OC(=O)c2cc(O)c(O)c(O)c2)[C@@H](OC(=O)c2cc(O)c(O)c(O)c2)[C@@H](OC(=O)c2cc(O)c(O)c(O)c2)[C@@H]1OC(=O)c1cc(O)c(O)c(O)c1)c1cc(O)c(O)c(O)c1` (stereo not given in full), the IC50 result is “inactive”. To `C=Cc1ccc2c(c1)OCCOCCOCCOCCOCCO2` belongs “inactive”; to `Nc1ncnc2oc(-c3ccco3)c(-c3ccco3)c12`, “inactive”; to `COc1ccc2cc(-c3[nH]ncc3CN3CCCN(c4ccccc4)CC3)ccc2c1`, “inactive”.

With `C/C(CC(=O)Nc1ccc2ccccc2c1)=N\NC(=O)c1ccc(O)c(O)c1`, the IC50 is 5.4 µM (active). With `CN(C)c1ccc(NC(=O)CN2CCN(c3ccc(F)cc3)CC2)cc1`, the IC50 was 2.66 µM (active).

On to `Nc1ccc(Nc2nc3ccccc3[nH]2)cc1`, for which the half-inhibitory concentration (IC50) is 6.24 µM (active). To `O=C(Nc1ccc(CN2CCOCC2)cc1)c1ccc(N2CCCC2)c([N+](=O)[O-])c1` belongs “inactive”.

Consider `O=C1NC(=Nc2ccc(O)cc2)S/C1=C/c1ccco1`, for which the IC50 is 5.16 µM (active).

As to `CC(C)CCn1c(=O)c2ccccc2n2c(=S)[nH]nc12`, the IC50 was 10.9 µM (active).
